Source: PubChem BioAssay (NCATS)
Records with an inconclusive call do not appear. A call without a number means that no potency is given here. The source made the active and inactive calls. Calls follow the shape of the dose curve; as a rule, active = well fitted curve in the direction sought with a large enough effect; inconclusive = small, poorly fitted or top-dose-only effect, or another doubt; inactive = no such curve, though single readings can be large; an effect the other way counts as inactive or inconclusive.

Columns and labels:
[1] = P-glycoprotein substrates identified in KB-3-1 adenocarcinoma cell line, qHTS therapeutic library screen (AID 1346986); also: nearly all actives have a fitted effect of over 60% in size;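 also: potency is read from the fitted curve at half-maximal effect; potency is for cytotoxicity meaning loss of cell viability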
Procedure, shortened: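 In 1536-well format, 500 cells/well received pinned compound titrations and were incubated 72 h, 5% CO2. Viability was read by CellTiter-Glo; cytotoxic if AC50 < 10 uM and efficacy >50%.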

[2] = P-glycoprotein substrates identified in KB-8-5-11 adenocarcinoma cell line, qHTS therapeutic library screen (AID 1346987); also: nearly all actives have a fitted effect of over 65% in size; also: potency is read from the fitted curve at half-maximal effect
Procedure, shortened: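 Compounds are pinned in dose-response onto KB-8-5-11 cells (500 cells/well, colchicine-free medium) and left 72 h at 37 degree C. CellTiter-Glo luminescence then yields AC50 values.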

[3] = Primary qHTS for inhibitors of nuclear receptor binding SET domain protein 2 (NSD2) in an isogenic RCH-ACV NSD2 p.E1099K mutant (9B) (AID 1645876); also: nearly all actives have a fitted effect of over 70% in size; also: potency is read from the fitted curve at half-maximal effect
[4] = Primary qHTS for inhibitors of nuclear receptor binding SET domain protein 2 (NSD2) in an RCH-ACV wild type WT cells (2C) (AID 1645877); also: nearly all actives have a fitted effect of over 70% in size; also: potency is read from the fitted curve at half-maximal effect
[5] = target: Glutathione peroxidase 1 (Homo sapiens) (UniProt P07203); assay: Primary qHTS Assay for Inhibitors of Recombinant Selenoprotein Glutathione Peroxidase 1 (GPX1) (AID 1845191); also: nearly all actives have a fitted effect of over 65% in size; also: potency is read from the fitted curve at half-maximal effect
Sequence of Glutathione peroxidase 1 (Homo sapiens) (P07203 whole entry, looked up): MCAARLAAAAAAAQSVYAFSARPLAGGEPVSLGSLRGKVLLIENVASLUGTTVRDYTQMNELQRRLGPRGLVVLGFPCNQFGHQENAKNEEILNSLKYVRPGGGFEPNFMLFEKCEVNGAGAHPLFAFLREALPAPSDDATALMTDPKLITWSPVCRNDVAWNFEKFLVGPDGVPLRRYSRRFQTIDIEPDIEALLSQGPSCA
Procedure, shortened: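 GR-coupled readout: NADPH consumption tracked by fluorescence, ex 340/em 450 nm, at t=0 and after 15 min at RT. Final mix 10 nM GPX1, 1 mM GSH, 0.5 mM CHP, 0.5 mM NADPH, 100 nM GR, 0.01% BSA, following 30 min enzyme–compound preincubation.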

[6] = target: Catechol O-methyltransferase (Homo sapiens) (UniProt P21964); assay: Confirmatory Screen for Target Class Profiling of Small Molecule Inhibitors of Methyltransferases (AID 1745852); conditions: MTase-Glo luminescence, SAH detection, recombinant enzyme; measured here: COMT max response; stronger effect = lower value
Sequence of Catechol O-methyltransferase (Homo sapiens) (P21964 whole entry, looked up): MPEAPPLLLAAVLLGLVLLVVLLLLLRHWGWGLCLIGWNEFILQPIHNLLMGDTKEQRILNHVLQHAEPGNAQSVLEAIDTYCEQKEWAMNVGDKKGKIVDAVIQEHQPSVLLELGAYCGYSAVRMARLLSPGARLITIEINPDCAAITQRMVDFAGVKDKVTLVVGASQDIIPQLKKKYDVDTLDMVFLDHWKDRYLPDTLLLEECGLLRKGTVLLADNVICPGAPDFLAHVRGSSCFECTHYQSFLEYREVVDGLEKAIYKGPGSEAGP

[7] = target: Guanidinoacetate N-methyltransferase (Homo sapiens) (UniProt Q14353); assay: as above; conditions: activity change, negative = inhibition: at 57.3 µM (top of the series) unless noted
[8] = target: Nicotinamide N-methyltransferase (Homo sapiens) (UniProt P40261); assay: as above; conditions: MTase-Glo luminescence, SAH detection, recombinant enzyme; measured here: NNMT max response; stronger effect = lower value
Sequence of Nicotinamide N-methyltransferase (Homo sapiens) (P40261 whole entry, looked up): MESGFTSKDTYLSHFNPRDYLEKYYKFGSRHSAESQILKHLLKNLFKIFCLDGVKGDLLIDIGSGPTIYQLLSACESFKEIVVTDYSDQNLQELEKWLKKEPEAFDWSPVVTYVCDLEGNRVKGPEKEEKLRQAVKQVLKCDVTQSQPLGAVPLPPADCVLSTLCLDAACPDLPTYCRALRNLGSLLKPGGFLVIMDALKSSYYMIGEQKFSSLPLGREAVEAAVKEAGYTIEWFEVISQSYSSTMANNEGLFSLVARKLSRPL

[9] = target: Phenylethanolamine N-methyltransferase (Homo sapiens) (UniProt P11086); assay: as above; conditions: MTase-Glo luminescence, SAH detection, recombinant enzyme; measured here: PNMT max response; stronger effect = lower value
Sequence of Phenylethanolamine N-methyltransferase (Homo sapiens) (P11086 whole entry, looked up): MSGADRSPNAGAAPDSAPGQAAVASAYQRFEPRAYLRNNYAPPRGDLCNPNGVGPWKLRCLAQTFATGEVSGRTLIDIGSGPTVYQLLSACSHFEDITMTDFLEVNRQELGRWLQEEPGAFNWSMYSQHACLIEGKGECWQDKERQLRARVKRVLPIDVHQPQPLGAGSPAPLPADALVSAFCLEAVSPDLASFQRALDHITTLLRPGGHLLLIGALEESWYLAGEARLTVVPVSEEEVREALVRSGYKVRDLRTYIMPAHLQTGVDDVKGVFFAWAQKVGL

| SMILES | Potency [1] | Potency [2] | Potency [3] | Potency [4] | Potency [5] | activity [6] [%] | activity change, negative = inhibition [7] [%] | activity [8] [%] | activity [9] [%] |
| --- | --- | --- | --- | --- | --- | --- | --- | --- | --- |
| O=C(O)c1c[nH]c2c(ccc3ccccc32)c1=O | inactive | inactive | inactive | inactive | inactive | – | – | – | – |
| Cc1cc(-c2ccc(/C=C3\SC(=Nc4ccc(Cl)c(C(=O)O)c4)NC3=O)o2)c([N+](=O)[O-])cc1C | inactive | inactive | inactive | inactive | 20.2 µM (active) | – | – | – | – |
| C/C(=C1/C(=O)Nc2ccc(NC(N)=O)cc21)c1ccc[nH]1 | 4.61 µM (active) | 4.61 µM (active) | 1.64 µM (active) | 1.84 µM (active) | – | – | – | – | – |
| CC(N)C1CCC(C(=O)Nc2ccncc2)CC1 (configuration not stated) | inactive | inactive | inactive | inactive | – | – | – | – | – |
| Cc1cncc2cccc(S(=O)(=O)N3CCCNC[C@@H]3C)c12 | 6.51 µM (active) | 1.64 µM (active) | 13 µM (active) | 3.66 µM (active) | inactive | – | – | – | – |
| CCOC(=O)c1cc2ccc(O)cc2oc1=O | inactive | inactive | inactive | inactive | – | – | – | – | – |
| S=c1ssc2c1CCC2 | inactive | inactive | inactive | inactive | – | -2.41 | 0 | -69.9 | -71 |
| CC(CCc1ccccn1)(CCc1ccccn1)C(=O)c1ccccc1 | inactive | inactive | inactive | inactive | – | – | – | – | – |
| CCN(CC)CCNC(=O)c1c(C)[nH]c(/C=C2\C(=O)Nc3ccc(Cl)cc32)c1C | 16.4 µM (active) | 18.4 µM (active) | 2.59 µM (active) | 2.91 µM (active) | inactive | – | – | – | – |
| Cc1ccc(Cl)cc1NC(=O)c1nc[nH]c1C(=O)Nc1nc2ccccc2[nH]1 | inactive | inactive | inactive | inactive | inactive | – | – | – | – |
| CCOc1cccc2c1OC(c1ccc(F)cc1)C([N+](=O)[O-])=C2 (configuration not stated) | 8.2 µM (active) | 11.6 µM (active) | 5.8 µM (active) | 5.8 µM (active) | – | – | – | – | – |
| CC(C)n1nc(-c2ccc(NC(=O)Nc3cccc(C(F)(F)F)c3)cc2)c2c(N)ncnc21 | 1.03 µM (active) | 4.11 µM (active) | 0.366 µM (active) | 0.259 µM (active) | inactive | -1.63 | 0 | -74.3 | -1.08 |
| CC/C=C\CC1C(=O)CCC1CC(=O)OC (configuration not stated) | inactive | inactive | inactive | inactive | inactive | – | – | – | – |
